# Inconclusive results are not listed. Calls of active or inactive are those of the source. Unless noted, calls come from the whole dose curve; as a rule, active = well fitted cell-killing curve with a large enough effect; inconclusive = small, poorly fitted or top-dose-only effect, or effect the other way; inactive = no such curve, though single readings can be large or run the other way.
# Experiments:
# [1] = Quantitative High-Throughput drug screen in 47 multiple myeloma cell lines against the NCATS MIPE library collection: KMS28PE_JCRB cell viability assay (AID 1918983); note: nearly all actives have a fitted effect of over 35% in size
# Outline: (§1)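 Plated at 500 cells per well, myeloma lines received MIPE 4.0 compounds by pin tool. Following 48 h culture at 37 °C, CellTiter-Glo luminescence gave viability relative to DMSO and media-only controls.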
# [2] = Quantitative High-Throughput drug screen in 47 multiple myeloma cell lines against the NCATS MIPE library collection: L363_DSMZ cell viability assay (AID 1918984); note: nearly all actives have a fitted effect of over 40% in size
# Outline: as §1
# [3] = Quantitative High-Throughput drug screen in 47 multiple myeloma cell lines against the NCATS MIPE library collection: KMS34_JCRB cell viability assay (AID 1918985); note: nearly all actives have a fitted effect of over 40% in size
# Outline: as §1
# [4] = Quantitative High-Throughput drug screen in 47 multiple myeloma cell lines against the NCATS MIPE library collection: OCIMY7_PLB cell viability assay (AID 1918987); note: nearly all actives have a fitted effect of over 65% in size
# Outline: as §1
# [5] = Quantitative High-Throughput drug screen in 47 multiple myeloma cell lines against the NCATS MIPE library collection: OPM1_PLB cell viability assay (AID 1918989); note: nearly all actives have a fitted effect of over 40% in size
# Outline: as §1
# [6] = Quantitative High-Throughput drug screen in 47 multiple myeloma cell lines against the NCATS MIPE library collection: SKMM1_PLB cell viability assay (AID 1919863); conditions: SKMM1 myeloma viability, CellTiter-Glo ATP, 48 h; viability: stronger effect = lower value; note: nearly all actives have a fitted effect of over 35% in size
# Outline: as §1
# [7] = Quantitative High-Throughput drug screen in 47 multiple myeloma cell lines against the NCATS MIPE library collection: U266_ATCC cell viability assay (AID 1919864); note: nearly all actives have a fitted effect of over 35% in size
# Outline: as §1
# [8] = Quantitative High-Throughput drug screen in 47 multiple myeloma cell lines against the NCATS MIPE library collection: XG6_PLB cell viability assay (AID 1919865); note: nearly all actives have a fitted effect of over 40% in size
# Outline: as §1
# [9] = Quantitative High-Throughput drug screen in 47 multiple myeloma cell lines against the NCATS MIPE library collection: XG1_PLB cell viability assay (AID 1919866); note: nearly all actives have a fitted effect of over 35% in size
# Outline: as §1
# [10] = Quantitative High-Throughput drug screen in 47 multiple myeloma cell lines against the NCATS MIPE library collection: VP6_DJ cell viability assay (AID 1919867); note: nearly all actives have a fitted effect of over 40% in size
# Outline: as §1
# [11] = Quantitative High-Throughput drug screen in 47 multiple myeloma cell lines against the NCATS MIPE library collection: UTMC2_PLB cell viability assay (AID 1919868); conditions: CellTiter-Glo ATP luminescence, 48 h; viability (% of DMSO control): at 45.8 µM (top of the series) unless noted; note: nearly all actives have a fitted effect of over 55% in size
# Outline: as §1
# [12] = Quantitative High-Throughput drug screen in 47 multiple myeloma cell lines against the NCATS MIPE library collection: PCM6_Riken cell viability assay (AID 1919870); note: nearly all actives have a fitted effect of over 30% in size
# Outline: as §1
# [13] = Quantitative High-Throughput drug screen in 47 multiple myeloma cell lines against the NCATS MIPE library collection: RPMI8226_ATCC cell viability assay (AID 1919871); note: nearly all actives have a fitted effect of over 30% in size
# Outline: as §1
# [14] = Quantitative High-Throughput drug screen in 47 multiple myeloma cell lines against the NCATS MIPE library collection: OPM2_DSMZ cell viability assay (AID 1919872); note: nearly all actives have a fitted effect of over 30% in size
# Outline: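 Relative luminescence from CellTiter-Glo served as the viability signal, referenced to DMSO-treated (100%) and cell-free medium (0%) controls. Treatment lasted 48 hours at 37C with 500 cells per well.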
# [15] = Quantitative High-Throughput drug screen in 47 multiple myeloma cell lines against the NCATS MIPE library collection: KMS11_JCRBsus cell viability assay (AID 1919873); note: nearly all actives have a fitted effect of over 50% in size
# Outline: as §1
# [16] = Quantitative High-Throughput drug screen in 47 multiple myeloma cell lines against the NCATS MIPE library collection: KMS28BM_JCRB cell viability assay (AID 1919874); note: nearly all actives have a fitted effect of over 35% in size
# Outline: as §1
# [17] = qHTS drug screen for cell cycle checkpoint inhibitors in PARPi-resistant BRCA-mutant ovarian cancer cell lines. (AID 1963452; calls by dose curve); conditions: PEO1/OlaR viability, CellTiter-Glo luminescence, 96 h; for Z-AUC: stronger effect = lower value
# Outline: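 PEO1, PEO4 and PEO1/OlaR ovarian cancer cells, 600 per well, exposed 96 h at 37C to a dilution series. Viability read by CellTiter-Glo luminescence, normalized to DMSO and empty wells; activity summarized as Z-AUC.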
# [18] = Quantitative High-Throughput drug screen in 47 multiple myeloma cell lines against the NCATS MIPE library collection: OCIMY5_PLB cell viability assay (AID 1918988); note: nearly all actives have a fitted effect of over 65% in size
# Outline: as §1
# [19] = Quantitative High-Throughput drug screen in 47 multiple myeloma cell lines against the NCATS MIPE library collection: PE2_PLB cell viability assay (AID 1919869); note: nearly all actives have a fitted effect of over 35% in size
# Outline: as §1
# [20] = qHTS for identification of novel therapeutic agents for treatment of microphthalmiaassociated transcription factor (MiT) renal cell carcinoma (RCC) (AID 1963991; calls by dose curve); conditions: CellTiter-Glo, 48 h; for Potency: active = Z-AUC below -0.8 in all three lines; for z-score: stronger effect = lower value
# Outline: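 Three TFE3-fusion RCC cell lines (UOK109, UOK124, UOK145), 500 cells/well, were exposed to the 1912-compound MIPE 4.0 library for 48 hours at 37 C. Viability was read by CellTiter-Glo luminescence, normalised to DMSO (100%) and empty wells (0%), with 11-concentration curve fits.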
# [21] = measured here: PEO1 parental Z-AUC
# [22] = TFE3-RCC UOK109 viability, measured here: UOK109 Z-AUC
# [23] = TFE3-RCC viability, measured here: UOK124 Z-AUC
# [24] = TFE3-RCC viability, measured here: UOK145 Z-AUC
# Potency is the fitted concentration of half-maximal effect.
compound,measurement,setting,value
CC(C)(C)OC(=O)Nc1ccc(-c2cc(C(=O)NCCCCCCC(=O)NO)no2)cc1,Potency,[1],2350 nM (active)
same,Potency,[2],469 nM (active)
same,Potency,[3],2350 nM (active)
same,Potency,[4],1320 nM (active)
same,Potency,[5],1870 nM (active)
same,Potency,[6],2090 nM (active)
same,Potency,[7],2960 nM (active)
same,Potency,[8],3720 nM (active)
same,Potency,[9],1870 nM (active)
same,Potency,[10],833 nM (active)
same,Potency,[11],590 nM (active)
same,Potency,[12],1870 nM (active)
same,Potency,[13],3320 nM (active)
same,Potency,[14],2640 nM (active)
same,Potency,[15],1480 nM (active)
same,Potency,[16],1050 nM (active)
same,Z-AUC,[17],-0.0304 (inactive)
same,Z-AUC,[17]; [21],0.0473
same,Z-AUC,[17]; measured here: PEO4 Z-AUC,0.196
COc1cc2c(Oc3ccc(-c4cnc(Nc5ccc(F)cc5)n(C)c4=O)cc3F)ccnc2cc1OCCCN1CCOCC1,Potency,[1],11800 nM (active)
same,Potency,[2],833 nM (active)
same,Potency,[3],18700 nM (active)
same,Potency,[18],14800 nM (active)
same,Potency,[5],6620 nM (active)
same,Potency,[6],29600 nM (active)
same,Potency,[7],20900 nM (active)
same,Potency,[8],3320 nM (active)
same,Potency,[9],7430 nM (active)
same,Potency,[10],2640 nM (active)
same,Potency,[11],5260 nM (active)
same,Potency,[19],14800 nM (active)
same,Potency,[12],7430 nM (active)
same,Potency,[13],5900 nM (active)
same,Potency,[15],935 nM (active)
same,Potency,[16],4180 nM (active)
same,Z-AUC,[17],-1.38 (inactive)
same,Z-AUC,[17]; [21],-0.565
same,Z-AUC,[17]; measured here: PEO4 Z-AUC,-0.285
CCN1CCN(CC(=O)Nc2ccc(-c3cccc4c(=O)cc(N5CCOCC5)oc34)c3sc4ccccc4c23)CC1,Potency,[1],5260 nM (active)
same,Potency,[2],33.2 nM (active)
same,Potency,[3],2090 nM (active)
same,Potency,[4],46.9 nM (active)
same,Potency,[5],264 nM (active)
same,Potency,[6],7430 nM (active)
same,Potency,[7],18700 nM (active)
same,Potency,[8],2350 nM (active)
same,Potency,[9],935 nM (active)
same,Potency,[10],469 nM (active)
same,Potency,[11],187 nM (active)
same,Potency,[19],833 nM (active)
same,Potency,[12],1480 nM (active)
same,Potency,[15],332 nM (active)
same,Z-AUC,[17],-1.21 (inactive)
same,Z-AUC,[17]; [21],-0.89
same,Z-AUC,[17]; measured here: PEO4 Z-AUC,-0.929
same,Potency,[20]; TFE3-RCC UOK109 viability,2640 nM (active)
same,z-score,[20]; [22],-2
same,z-score,[20]; [23],-1.8
same,z-score,[20]; [24],-2.12
CC[C@@]1(O)C(=O)OCc2c1cc1n(c2=O)Cc2cc3cc(O)ccc3nc2-1,Potency,[1],469 nM (active)
same,Potency,[2],935 nM (active)
same,Potency,[3],1180 nM (active)
same,Potency,[4],10.5 nM (active)
same,Potency,[5],2960 nM (active)
same,Potency,[6],1320 nM (active)
same,Potency,[7],2960 nM (active)
same,Potency,[8],13.2 nM (active)
same,Potency,[9],66.2 nM (active)
same,Potency,[10],418 nM (active)
same,Potency,[11],37.2 nM (active)
same,Potency,[19],264 nM (active)
same,Potency,[12],743 nM (active)
same,Potency,[13],8330 nM (active)
same,Potency,[14],3320 nM (active)
same,Potency,[15],1180 nM (active)
same,Potency,[16],209 nM (active)
same,Potency,[17],38.9 nM (active)
same,Z-AUC,[17]; [21],-3.38
same,Z-AUC,[17]; measured here: PEO4 Z-AUC,-2.58
same,Potency,[20]; TFE3-RCC UOK109 viability,1480 nM (active)
same,z-score,[20]; [22],-0.967
same,z-score,[20]; [23],-1.78
same,z-score,[20]; [24],-2.02
CCC(=C(c1ccccc1)c1ccc(OCCN(C)C)cc1)c1ccccc1,Potency,[1],18700 nM (active)
same,Potency,[2],20900 nM (active)
same,Potency,[3],inactive
same,Potency,[4],20900 nM (active)
same,Potency,[5],20900 nM (active)
same,Potency,[6],20900 nM (active)
same,Potency,[8],20900 nM (active)
same,Potency,[9],16600 nM (active)
same,Potency,[10],20900 nM (active)
same,Potency,[12],23500 nM (active)
same,Potency,[15],20900 nM (active)
same,Potency,[16],20900 nM (active)
CCN(CC)CCNC(=O)c1ccc2nc(-c3ccccc3)c(-c3ccc(CN4CCC(n5c(=O)[nH]c6ccccc65)CC4)cc3)nc2c1,Potency,[1],23500 nM (active)
same,Potency,[2],418 nM (active)
same,Potency,[3],20900 nM (active)
same,Potency,[18],10500 nM (active)
same,Potency,[5],743 nM (active)
same,Potency,[6],20900 nM (active)
same,Potency,[7],8330 nM (active)
same,Potency,[8],296 nM (active)
same,Potency,[9],590 nM (active)
same,Potency,[10],372 nM (active)
same,Potency,[11],1320 nM (active)
same,Potency,[19],1050 nM (active)
same,Potency,[12],332 nM (active)
same,Potency,[15],2350 nM (active)
same,Potency,[16],16600 nM (active)
same,Z-AUC,[17],-1.13 (inactive)
same,Z-AUC,[17]; [21],-1.23
same,Z-AUC,[17]; measured here: PEO4 Z-AUC,-1.53
CC[C@@H]1C(=O)N(C)c2cnc(Nc3ccc(C(=O)NC4CCC(N5CCN(CC6CC6)CC5)CC4)cc3OC)nc2N1C(C)C (some centres undefined),Potency,[1],209 nM (active)
same,Potency,[2],14.8 nM (active)
same,Potency,[3],105 nM (active)
same,Potency,[4],833 nM (active)
same,Potency,[18],74.3 nM (active)
same,Potency,[5],166 nM (active)
same,Potency,[7],5900 nM (active)
same,Potency,[8],209 nM (active)
same,Potency,[9],18.7 nM (active)
same,Potency,[10],1660 nM (active)
same,Potency,[19],8330 nM (active)
same,Potency,[12],1870 nM (active)
same,Potency,[13],8330 nM (active)
same,Potency,[15],29.6 nM (active)
same,Potency,[16],37.2 nM (active)
same,Potency,[17],87.1 nM (active)
same,Z-AUC,[17]; [21],-2.37
same,Z-AUC,[17]; measured here: PEO4 Z-AUC,-1.84
same,Potency,[20]; TFE3-RCC UOK109 viability,3720 nM (active)
same,z-score,[20]; [22],-1.29
same,z-score,[20]; [23],-2.06
same,z-score,[20]; [24],-1.66
C=C1C(=CC=C2CCC[C@]3(C)[C@@H]([C@H](C)C=C[C@H](C)C(C)C)CC[C@@H]23)C[C@@H](O)C[C@@H]1O,Potency,[1],13200 nM (active)
same,Potency,[2],264 nM (active)
same,Potency,[3],3320 nM (active)
same,Potency,[18],526 nM (active)
same,Potency,[5],1660 nM (active)
same,Potency,[6],14800 nM (active)
same,Potency,[7],1050 nM (active)
same,Potency,[8],1870 nM (active)
same,Potency,[9],1320 nM (active)
same,Potency,[10],132 nM (active)
same,Potency,[11],2090 nM (active)
same,Potency,[19],16600 nM (active)
same,Potency,[12],1320 nM (active)
same,Potency,[13],14800 nM (active)
same,Potency,[14],10500 nM (active)
same,Potency,[15],526 nM (active)
same,Potency,[16],209 nM (active)
same,Z-AUC,[17],0.703 (inactive)
same,Z-AUC,[17]; [21],0.5
same,Z-AUC,[17]; measured here: PEO4 Z-AUC,0.821
same,Potency,[20]; TFE3-RCC UOK109 viability,418 nM (active)
same,z-score,[20]; [22],-1.36
same,z-score,[20]; [23],-0.997
same,z-score,[20]; [24],-1.08
